The nature of assay [1]: Viability qHTS for spleen associated tyrosine kinase inhibitor (SYKi) naive MV4-11 cells (AID 1963823). Further: nearly all actives have a fitted effect of over 40% in size. Put shortly: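 SYKi-naive MV4-11 AML cells, 500 per well, were exposed to library compounds for 72 hr at 37 C, 5% CO2. Viability was then read by CellTiter-Glo luminescence after 10 min at room temperature.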
For orientation: Quantitative high-throughput screening tests each substance at several concentrations.

Assay [2] in a line: Viability qHTS for spleen associated tyrosine kinase inhibitor (SYKi) drug resistant MV4-11 cells (AID 1963824). Further: nearly all actives have a fitted effect of over 35% in size. An outline of the steps:
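CellTiter-Glo luminescence, read 10 min after reagent addition, reports viability after a 72 hr compound exposure. Cells are an MV4-11 line made resistant to SYK inhibition, seeded at 500 per well onto compound-containing plates.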

Assay [3] in a line: Quantitative highthroughput screen to assess conditional lethalithy of NOMO1 cells grown in RPMI1640 with untreated serum (RPMI+s) (AID 1963876). Further: nearly all actives have a fitted effect of over 35% in size.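 On Viability: 100% = DMSO wells and 0% = empty wells without cells.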 Put shortly:
(§1)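 Each medium arm—HPLM with 10% dialyzed FBS, or RPMI1640 with 5 mM glucose and 10% untreated or dialyzed FBS—was screened against an 11-point, 3-fold compound titration for 48 h at 37 °C, with CellTiter-Glo luminescence as endpoint.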

Assay [4] can be described thus: Quantitative highthroughput screen to assess conditional lethalithy of NOMO1 cells grown in RPMI1640 with dialyzed fetal bovine serum (RPMI+ds) (AID 1963877). Further: nearly all actives have a fitted effect of over 30% in size.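 On Viability: series mostly up to about 46 µM; 100% = DMSO control wells and 0% = empty wells.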 Put shortly:
as §1

Assay [5] can be described thus: Quantitative highthroughput screen to assess conditional lethalithy of NOMO1 cells grown in Human Plasma-Like Medium with dialyzed fetal bovine serum (HPLM+ds) (AID 1963878). Further: nearly all actives have a fitted effect of over 35% in size.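 On Viability: 100% = DMSO wells and 0% = empty wells on each plate.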 An outline of the steps:
as §1

A short description of assay [6]: Quantitative highthroughput screen to assess conditional lethalithy of P12 Ichikawa cells grown in Human Plasma-Like Medium with dialyzed fetal bovine serum (HPLM+ds) (AID 1963879). Further: nearly all actives have a fitted effect of over 35% in size. On Viability: series mostly up to about 46 µM. To be noted: Potency: viability. Put shortly:
as §1

Assay [7] is described as follows: Quantitative highthroughput screen to assess conditional lethalithy of P12 Ichikawa cells grown in RPMI1640 with dialyzed fetal bovine serum (RPMI+ds) (AID 1963880). Further: nearly all actives have a fitted effect of over 35% in size.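 On Viability: 100% = DMSO wells and 0% = empty wells on each plate.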 To be noted: Potency: P12-Ichikawa viability. An outline of the steps: as §1
A short description of assay [8]: Quantitative highthroughput screen to assess conditional lethalithy of P12 Ichikawa cells grown in RPMI1640 with untreated serum (RPMI+s) (AID 1963881). Further: nearly all actives have a fitted effect of over 35% in size.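 On Viability: series mostly up to about 46 µM; 100% = DMSO wells and 0% = empty wells without cells.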 To be noted: Potency: viability. Put shortly: as §1
Assay [9] can be described thus: Quantitative highthroughput screen to assess conditional lethalithy of SEM cells grown in Human Plasma-Like Medium with dialyzed fetal bovine serum (HPLM+ds) (AID 1963882). Further: nearly all actives have a fitted effect of over 35% in size. On Viability: series mostly up to about 46 µM. An outline of the steps: as §1
Assay [10] is described as follows: Quantitative highthroughput screen to assess conditional lethalithy of SEM cells grown in RPMI1640 with unreated serum (RPMI+s) (AID 1963883). Further: nearly all actives have a fitted effect of over 35% in size.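 On Viability: 100% = DMSO wells and 0% = empty wells without cells.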 Put shortly:
as §1

A short description of assay [11]: Quantitative highthroughput screen to assess conditional lethalithy of SEM cells grown in RPMI1640 with dialyzed fetal bovine serum (RPMI+ds) (AID 1963884). Further: nearly all actives have a fitted effect of over 35% in size.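 On Viability: series mostly up to about 46 µM; 100% = DMSO control wells and 0% = empty wells without cells.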 An outline of the steps:
as §1

Assay [12] can be described thus: Cellular viability qHTS for adrenocortical cancer (ACC) cell line SW-13 (AID 1963989). Further: nearly all actives have a fitted effect of over 65% in size.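 On activity (max response): cells grown in serum-free medium with ITS supplement; on the % scale 0 is the no-effect control and ±100 the full control effect.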 To be noted: SW-13 ACC cells viability, CellTiter-Glo, 48 h; activity (max response): stronger effect = lower value. An outline of the steps:
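Compound titrations (up to 46 uM final, in DMSO) were applied to SW-13 cells for 48 h at 37C/5% CO2. Reading used CellTiter-Glo after 20 min at room temperature; fitted curves yielded IC50 and efficacy.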

Assay [13] is described as follows: Cellular viability qHTS for adrenocortical cancer (ACC) cell line NCI-H295R (AID 1963990). Further: nearly all actives have a fitted effect of over 60% in size. Put shortly:
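Readout: CellTiter-Glo luminescence, 20 min RT. Exposure: 48 h, 37C/5% CO2. Cells: NCI-H295R, ITS-DMEM serum-free. Range: up to 46 uM. Analysis: 4PL fit, IC50 plus efficacy.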

Values joined by “and” are separate entries in the source; they are usually repeats but may differ in a detail not shown here. Equal entries are not always repeated. Records with an inconclusive call do not appear. More than one record can exist for a structure, and the calls need not agree. Active and inactive are the calls of the source. The call rests on the fitted dose curve; in most records, active means well fitted curve in the direction sought with a large enough effect; inconclusive means small, poorly fitted or top-dose-only effect, or another doubt; inactive means no such curve, though single readings can be large; an effect the other way counts as inactive or inconclusive.
Potency means the concentration at half of the fitted maximal effect.

`N#Cc1cc(NC(=O)Nc2nnc(-c3ccncc3)s2)ccc1-c1cn[nH]c1`: the Potency result in assay [1], in assay [2], in assay [3], in [4], in [5] and in assay [6] was “inactive” throughout. Also, the Potency result in [7], in assay [8], in assay [9], in assay [10], in [11] and in assay [13] was “inactive” in each case. For the same compound, the activity (max response) in assay [12] is 13.8% (inactive).

Turning to `COc1ncc(-c2ccc3c(Nc4cc(Oc5cc(F)cc(F)c5)cc(C(=O)O)c4)c(S(=O)(=O)NC4CC4)cnc3c2)c(OC)n1`, the Potency entry in [1], in assay [2], in assay [3], in assay [4], in assay [5] and in assay [6] was “inactive” in each case. Also, the Potency entry in [7], in assay [8], in [9], in [10], in assay [11] and in [13] was “inactive” each time.

Regarding `C[C@](N)(Cc1ccc(O)c(O)c1)C(=O)O`, the Potency result in [1], in assay [3], in [4], in assay [5], in assay [6] and in assay [7] was “inactive” each time. Further, the Potency result in [8] and in assay [13] was “inactive” in each case. The Potency result in [2] was “inactive and 16.6 µM (active)”; in assay [9], 26.4 µM (active); in assay [10], 23.5 µM (active); in assay [11], 23.5 µM (active). Moreover, the activity (max response) in assay [12] was 12% (inactive) and -6.33% (inactive).

As to `CN1CCC(COc2cnc(-c3cccc(Cn4nc(-c5cccc(C#N)c5)ccc4=O)c3)nc2)CC1`, the Potency was 7.42 µM (active) and 8.2 µM (active) in assay [1]; 7.42 µM (active) and 13 µM (active) in [2]; 25.1 µM (active) in assay [13]. For the same compound, the Potency result in assay [3], in assay [4], in assay [5], in assay [6], in assay [7] and in assay [8] was “inactive” in each case. Besides, the Potency entry in assay [9], in assay [10] and in [11] was “inactive” in each case.

Turning to `COC(=O)Nc1ccc(-c2nc(N3CCOCC3)c3cnn(C4CCN(Cc5cccnc5)CC4)c3n2)cc1`, the Potency in assay [1] is 517 nM (active); in assay [2], 0.58 µM (active); in assay [3], 4.69 µM (active); in [4] it was 1.87 µM (active); in assay [5], 1.05 µM (active); in [6], 5.9 µM (active). For the same compound, the Potency in assay [7] is 1.48 µM (active); in [8], 0.469 µM (active); in assay [9], 0.662 µM (active); in assay [10], 0.296 µM (active); in assay [11], 0.372 µM (active); in assay [12], 12.6 µM (active). For the same compound, the Potency in assay [13] was 5.01 µM (active).

Turning to `CN(C)Cc1ccc(-c2nc3cccc4c3n2CCNC4=O)cc1`, the values for the Potency in assay [1], in [2] and in assay [13] were 16600 nM (active), 18.4 µM (active) and 25.1 µM (active), respectively. In addition, the Potency result in [3], in assay [4], in assay [5], in assay [6], in assay [7] and in assay [8] was “inactive” throughout. The Potency entry in [9], in assay [10] and in assay [11] was “inactive” in each case.

With `CC1CCN(c2cc(N3CCN(C)CC3)ccc2NC(=O)c2cc(C#N)c[nH]2)CC1`, the Potency in assay [1] is 5250 nM (active); in assay [2], 11.8 µM (active). Also, the Potency entry in assay [3], in assay [4], in assay [5], in assay [6], in assay [7] and in assay [8] was “inactive” throughout. Also, the Potency entry in assay [9], in assay [10], in assay [11] and in assay [13] was “inactive” each time. Besides, the activity (max response) in assay [12] was -21.1% (inactive).

With `CC(C)[C@H](CO)Nc1nc(Nc2cccc(Cl)c2)c2ncn(C(C)C)c2n1`, the Potency in assay [1] was 2590 nM (active); in [2], 3.32 µM (active); in assay [3] it was 2.09 µM (active); in [4], 2.35 µM (active); in [5], 0.743 µM (active); in assay [6], 4.18 µM (active). The Potency in assay [7] was 5.9 µM (active); in assay [8] it was 8.33 µM (active); in assay [9], 1.32 µM (active); in assay [10], 0.372 µM (active); in [11], 0.418 µM (active); in [12], 22.4 µM (active). Also, the Potency in [13] was 20 µM (active).

Take `O=C(/C=C\n1cnc(-c2cc(C(F)(F)F)cc(C(F)(F)F)c2)n1)NNc1cnccn1`: the Potency in assay [1] is 833 nM (active); in [2], 1.18 µM (active); in assay [3], 1.05 µM (active); in assay [4], 0.933 µM (active); in assay [5], 0.831 µM (active); in assay [6] it was 0.588 µM (active). Further, the Potency in assay [7] is 0.588 µM (active); in assay [8] it was 0.524 µM (active); in [9] it was 0.741 µM (active); in assay [10], 0.588 µM (active); in [11], 0.741 µM (active); in [13], 2.24 µM (active).

Regarding `CC(C)C[C@H](NC(=O)[C@H](Cc1ccccc1)NC(=O)c1cnccn1)B(O)O`, the Potency in [1] was 13.2 nM (active); in [2], 9.4 nM (active) and 11.8 nM (active); in [3], 0.0469 µM (active); in [4], 0.0469 µM (active); in [5], 0.0469 µM (active); in [6], 0.0372 µM (active). The Potency was 0.0372 µM (active) in assay [7]; 0.0372 µM (active) in [8]; 0.0209 µM (active) in [9]; 0.0187 µM (active) in assay [10]; 0.0166 µM (active) in [11]; 20.6 nM (active) and 79.4 nM (active) in [12]. For the same compound, the Potency in assay [13] is 8.2 nM (active) and 35.5 nM (active).

Turning to `CCc1ccc(OCc2ccccc2C(=O)Nc2ccc3nc(C)cc(N)c3c2)cc1`, the Potency in [1] is 1660 nM (active); in assay [2] it was 2.09 µM (active); in assay [3], 9.35 µM (active); in assay [4], 8.33 µM (active); in [5], 3.32 µM (active); in assay [6], 9.35 µM (active). In addition, the Potency in assay [7] was 14.8 µM (active); in assay [8] it was 13.2 µM (active); in assay [9] it was 3.72 µM (active); in [10], 10.5 µM (active); in assay [11], 10.5 µM (active); in [12] it was 5.01 µM (active). Besides, the Potency in [13] is 5.62 µM (active).

Turning to `COc1cc(C[C@@H](CO)[C@H](CO)Cc2ccc(O)c(OC)c2)ccc1O`, the Potency entry in [1], in assay [2], in [3], in assay [4], in assay [5] and in [6] was “inactive” each time. In addition, the Potency result in [7], in assay [8], in assay [9], in assay [10], in assay [11] and in assay [13] was “inactive” each time. The activity (max response) in [12] was -8.41% (inactive).

With `CC(C)(C)c1cnc(CSc2cnc(NC(=O)C3CCNCC3)s2)o1`, the Potency was 296 nM (active) in [1]; 0.332 µM (active) in [2]; 1.05 µM (active) in assay [3]; 0.935 µM (active) in [4]; 0.59 µM (active) in assay [5]; 0.166 µM (active) in assay [6]. Besides, the Potency in [7] is 1.32 µM (active); in assay [8], 1.18 µM (active); in [9] it was 0.662 µM (active); in [10], 0.935 µM (active); in assay [11], 0.833 µM (active); in assay [12] it was 0.631 µM (active). Besides, the Potency in [13] is 7.94 µM (active).

Values taken from PubChem BioAssay (NCATS).
